According to PubChem BioAssay (Tox21):
“And” between values parts separate entries of the source, which are not always exact repeats. Equal values may be shown once. Inconclusive results are not listed. The source made the active and inactive calls. Calls come from the whole dose curve; as a rule, active = well fitted curve in the direction sought with a large enough effect in the repeat runs; inconclusive = weak or mixed curves; inactive = no such curve, though single readings can be large; an effect the other way counts as inactive or inconclusive.

Legend:
[1] = Human pregnane X receptor (PXR) small molecule agonists, qHTS cell viability counter screen (AID 1346977); note: nearly all actives have a fitted effect of over 50% in size; note: potency is the fitted concentration of half-maximal effect
In short: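 PXR-Luc HepG2 cells (2,000/well, 5% charcoal-stripped FBS) preincubated 5 hr, then exposed to compounds 24 hr at 37 C. Viability read in the same wells by CellTiter-Fluor fluorescence, reagent added at 23 hr, 1 hr incubation.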

[2] = Caspase-3/7 induction in HepG2 cells by small molecules, qHTS assay (AID 1346978); note: nearly all actives have a fitted effect of over 15% in size
In short: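 Wild-type HepG2 cells (2,000/well) were settled 5 h at 37 C, 5% CO2, then exposed to compounds in DMSO for 17 h. Caspase-3/7 activity was read by luminescence 30 min after adding Caspase-Glo 3/7 reagent at room temperature.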

[3] = Caspase-3/7 induction in CHO-K1 cells by small molecules, qHTS cell viability counter screen (AID 1346979); note: nearly all actives have a fitted effect of over 35% in size; note: potency is the fitted concentration of half-maximal effect
In short: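 Wild-type CHO-K1 cells (1,500/well) treated with compound after 5 h plating; after 16 h at 37C, viability read as CellTiter-Fluor fluorescence following 1 h reagent incubation, in the same wells as the caspase read.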

[4] = Caspase-3/7 induction in CHO-K1 cells by small molecules, qHTS assay (AID 1346980); note: nearly all actives have a fitted effect of over 15% in size
In short: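 Wild-type cells were seeded at 1,500 per well and settled 5 hr at 37 C, 5% CO2, then exposed to DMSO-dissolved compounds for 17 hr. Caspase-Glo 3/7 reagent was added, and luminescence was read after 30min at room temperature.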

[5] = Caspase-3/7 induction in HepG2 cells by small molecules, qHTS cell viability counter screen (AID 1346981); note: nearly all actives have a fitted effect of over 30% in size; note: potency is the fitted concentration of half-maximal effect
In short: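 Fluorescence read-out of live-cell protease activity (CellTiter-Fluor) after 1 hr with reagent. This was measured in the same wells as the caspase-3/7 luminescence, on HepG2 cells exposed to DMSO-dissolved compounds for 16 hr at 37 C.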

[6] = molecular target: Nuclear receptor subfamily 1 group I member 2 (Homo sapiens) (UniProt O75469); assay: Human pregnane X receptor (PXR) small molecule agonists, qHTS assay (AID 1346982); note: nearly all actives have a fitted effect of over 35% in size; note: potency is the fitted concentration of half-maximal effect
Sequence of Nuclear receptor subfamily 1 group I member 2 (Homo sapiens) (O75469 whole entry, looked up): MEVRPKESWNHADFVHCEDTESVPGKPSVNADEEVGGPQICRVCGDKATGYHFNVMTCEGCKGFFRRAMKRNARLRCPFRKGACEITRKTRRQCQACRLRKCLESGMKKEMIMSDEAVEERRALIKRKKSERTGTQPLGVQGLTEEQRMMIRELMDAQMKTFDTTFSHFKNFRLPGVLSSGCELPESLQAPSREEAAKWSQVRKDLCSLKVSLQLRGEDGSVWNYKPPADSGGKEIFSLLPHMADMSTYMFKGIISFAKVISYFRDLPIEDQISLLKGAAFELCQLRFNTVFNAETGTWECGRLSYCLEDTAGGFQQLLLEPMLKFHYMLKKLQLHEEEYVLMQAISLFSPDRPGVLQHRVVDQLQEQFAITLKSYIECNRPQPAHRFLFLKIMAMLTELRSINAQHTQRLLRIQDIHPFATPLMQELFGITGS
In short: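 HepG2 PXR-Luc reporter line, 5% charcoal-stripped FBS; 5 hr pre-incubation, compound (DMSO) 24 hr at 37 C/5% CO2; ONE-Glo 30 min RT; luminescence read-out.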

[7] = molecular target: Cytochrome P450 2D6 (Homo sapiens) (UniProt P10635); assay: Cytochrome P450 Family 2 Subfamily D Member 6 (CYP2D6) small molecule antagonists: luciferase reporter qHTS assay (AID 1671196); note: nearly all actives have a fitted effect of over 50% in size; note: potency is the fitted concentration of half-maximal effect
Sequence of Cytochrome P450 2D6 (Homo sapiens) (P10635 whole entry, looked up): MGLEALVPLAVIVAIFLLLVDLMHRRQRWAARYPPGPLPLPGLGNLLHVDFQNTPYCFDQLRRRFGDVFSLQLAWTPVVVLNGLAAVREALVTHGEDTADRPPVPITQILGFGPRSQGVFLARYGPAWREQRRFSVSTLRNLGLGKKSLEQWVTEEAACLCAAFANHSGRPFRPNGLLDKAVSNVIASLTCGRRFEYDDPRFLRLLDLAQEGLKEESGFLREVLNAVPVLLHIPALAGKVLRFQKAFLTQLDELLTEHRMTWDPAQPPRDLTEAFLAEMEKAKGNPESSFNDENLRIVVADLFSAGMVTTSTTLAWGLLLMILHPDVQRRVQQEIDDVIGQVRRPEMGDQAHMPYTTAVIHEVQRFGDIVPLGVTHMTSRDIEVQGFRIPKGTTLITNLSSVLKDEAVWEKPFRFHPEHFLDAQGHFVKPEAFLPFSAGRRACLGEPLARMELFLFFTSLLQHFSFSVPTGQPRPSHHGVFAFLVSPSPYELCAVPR
In short: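 Luminogenic proluciferin substrate, CYP2D6 enzyme; 10 min RT preincubation with compound, NADPH regeneration system added, 1 h RT. Stop/detection reagent, 20 min RT, luminescence read (RLU). Signal proportional to CYP activity.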

[8] = molecular target: Cytochrome P450 2C19 (Homo sapiens) (UniProt P33261); assay: Cytochrome P450 Family 2 Subfamily C Member 19 (CYP2C19) small molecule antagonists: luciferase reporter qHTS assay (AID 1671197); note: nearly all actives have a fitted effect of over 65% in size; note: potency is the fitted concentration of half-maximal effect
Sequence of Cytochrome P450 2C19 (Homo sapiens) (P33261 whole entry, looked up): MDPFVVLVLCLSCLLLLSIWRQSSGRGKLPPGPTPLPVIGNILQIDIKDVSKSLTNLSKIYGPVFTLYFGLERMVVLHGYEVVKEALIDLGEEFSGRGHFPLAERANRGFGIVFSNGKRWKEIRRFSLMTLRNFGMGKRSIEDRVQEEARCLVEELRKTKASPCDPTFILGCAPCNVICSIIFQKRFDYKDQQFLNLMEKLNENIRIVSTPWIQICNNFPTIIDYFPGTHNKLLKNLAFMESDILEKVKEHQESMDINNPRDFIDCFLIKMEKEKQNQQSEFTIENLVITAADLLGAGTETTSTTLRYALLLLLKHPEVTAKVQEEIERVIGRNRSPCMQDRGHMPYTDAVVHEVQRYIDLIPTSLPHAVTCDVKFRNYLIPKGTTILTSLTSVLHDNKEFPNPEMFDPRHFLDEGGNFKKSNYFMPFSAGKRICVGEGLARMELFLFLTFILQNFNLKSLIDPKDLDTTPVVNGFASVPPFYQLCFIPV
In short: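 First, compounds are pinned into enzyme-substrate mix and held 10 min at room temperature. Second, NADPH regeneration solution is added and plates incubate 1 h at 37C. Third, detection reagent is added and luminescence read after 20 min.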

[9] = molecular target: Cytochrome P450 1A2 (Homo sapiens) (UniProt P05177); assay: Cytochrome P450 Family 1 Subfamily A Member 2 (CYP1A2) small molecule antagonists: luciferase reporter qHTS assay (AID 1671199); note: nearly all actives have a fitted effect of over 50% in size; note: potency is the fitted concentration of half-maximal effect
Sequence of Cytochrome P450 1A2 (Homo sapiens) (P05177 whole entry, looked up): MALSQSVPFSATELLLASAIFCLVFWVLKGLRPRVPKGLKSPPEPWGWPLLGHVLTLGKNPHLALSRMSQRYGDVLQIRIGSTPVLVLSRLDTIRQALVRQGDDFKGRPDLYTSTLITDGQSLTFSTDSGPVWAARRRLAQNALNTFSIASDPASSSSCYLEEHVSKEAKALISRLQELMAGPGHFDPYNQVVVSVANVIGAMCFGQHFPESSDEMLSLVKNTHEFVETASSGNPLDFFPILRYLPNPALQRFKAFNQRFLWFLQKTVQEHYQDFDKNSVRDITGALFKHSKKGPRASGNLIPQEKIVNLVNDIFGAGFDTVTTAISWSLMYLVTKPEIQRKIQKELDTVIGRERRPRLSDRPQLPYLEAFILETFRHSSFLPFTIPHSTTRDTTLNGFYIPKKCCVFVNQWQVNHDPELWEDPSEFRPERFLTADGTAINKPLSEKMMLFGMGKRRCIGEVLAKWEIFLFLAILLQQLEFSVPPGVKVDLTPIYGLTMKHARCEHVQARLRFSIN
In short: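 Luminescence readout (relative luminescence units) after luciferin detection reagent, 20 min RT. Preceded by 1 h room-temperature CYP1A2 reaction with NADPH regeneration solution following 10 min compound preincubation with enzyme and proluciferin substrate. Furafylline positive control.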

[10] = molecular target: Voltage-gated inwardly rectifying potassium channel KCNH2 (Homo sapiens) (UniProt Q12809); assay: Human Ether-a-go-go-Related Gene (hERG) channel small molecule antagonists: fluorescence cell-based qHTS assay (AID 1671200); note: nearly all actives have a fitted effect of over 50% in size; note: potency is the fitted concentration of half-maximal effect
Sequence of Voltage-gated inwardly rectifying potassium channel KCNH2 (Homo sapiens) (Q12809 whole entry, looked up): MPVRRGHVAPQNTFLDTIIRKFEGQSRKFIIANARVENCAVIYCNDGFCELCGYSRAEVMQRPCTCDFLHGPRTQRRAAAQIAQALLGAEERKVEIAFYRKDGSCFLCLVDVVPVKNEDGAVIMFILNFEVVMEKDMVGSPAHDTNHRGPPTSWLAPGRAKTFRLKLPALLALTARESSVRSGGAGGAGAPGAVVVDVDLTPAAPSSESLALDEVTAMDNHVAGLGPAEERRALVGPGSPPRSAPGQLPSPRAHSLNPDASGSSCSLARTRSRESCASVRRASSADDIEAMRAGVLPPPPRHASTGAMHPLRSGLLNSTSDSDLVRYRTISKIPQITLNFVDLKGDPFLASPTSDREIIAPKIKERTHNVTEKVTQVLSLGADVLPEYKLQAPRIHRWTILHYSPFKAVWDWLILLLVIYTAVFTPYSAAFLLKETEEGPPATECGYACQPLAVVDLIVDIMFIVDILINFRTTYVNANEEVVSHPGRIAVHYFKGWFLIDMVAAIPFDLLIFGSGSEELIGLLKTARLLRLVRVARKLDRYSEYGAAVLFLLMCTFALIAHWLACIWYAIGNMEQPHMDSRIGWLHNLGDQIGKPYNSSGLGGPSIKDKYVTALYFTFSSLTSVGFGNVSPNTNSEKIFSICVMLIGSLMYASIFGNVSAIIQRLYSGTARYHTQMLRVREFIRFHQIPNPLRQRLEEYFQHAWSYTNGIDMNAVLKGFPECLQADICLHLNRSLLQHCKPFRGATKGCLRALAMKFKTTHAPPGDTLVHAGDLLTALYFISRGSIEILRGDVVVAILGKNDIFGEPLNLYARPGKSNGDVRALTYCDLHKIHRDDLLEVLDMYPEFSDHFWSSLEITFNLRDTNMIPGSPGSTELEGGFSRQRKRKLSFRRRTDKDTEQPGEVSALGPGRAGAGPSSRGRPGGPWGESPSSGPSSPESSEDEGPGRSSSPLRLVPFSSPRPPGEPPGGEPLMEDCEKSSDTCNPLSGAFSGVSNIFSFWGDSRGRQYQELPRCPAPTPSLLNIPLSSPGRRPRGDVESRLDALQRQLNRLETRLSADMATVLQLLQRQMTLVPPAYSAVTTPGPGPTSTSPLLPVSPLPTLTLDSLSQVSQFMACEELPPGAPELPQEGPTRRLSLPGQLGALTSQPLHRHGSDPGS
In short: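 hERG-U2OS cells plated overnight at 37 C, loaded with FluxOR II dye 1 h at RT in dark; after 10 min, thallium stimulus added. Fluorescence (480/540 nm) read kinetically for 2 min at 1 s intervals.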

[11] = molecular target: Cytochrome P450 3A4 (Homo sapiens) (UniProt P08684); assay: Cytochrome P450 Family 3 Subfamily A Member 4 (CYP3A4) small molecule antagonists: luciferase reporter qHTS assay (AID 1671201); note: nearly all actives have a fitted effect of over 50% in size; note: potency is the fitted concentration of half-maximal effect
Sequence of Cytochrome P450 3A4 (Homo sapiens) (P08684 whole entry, looked up): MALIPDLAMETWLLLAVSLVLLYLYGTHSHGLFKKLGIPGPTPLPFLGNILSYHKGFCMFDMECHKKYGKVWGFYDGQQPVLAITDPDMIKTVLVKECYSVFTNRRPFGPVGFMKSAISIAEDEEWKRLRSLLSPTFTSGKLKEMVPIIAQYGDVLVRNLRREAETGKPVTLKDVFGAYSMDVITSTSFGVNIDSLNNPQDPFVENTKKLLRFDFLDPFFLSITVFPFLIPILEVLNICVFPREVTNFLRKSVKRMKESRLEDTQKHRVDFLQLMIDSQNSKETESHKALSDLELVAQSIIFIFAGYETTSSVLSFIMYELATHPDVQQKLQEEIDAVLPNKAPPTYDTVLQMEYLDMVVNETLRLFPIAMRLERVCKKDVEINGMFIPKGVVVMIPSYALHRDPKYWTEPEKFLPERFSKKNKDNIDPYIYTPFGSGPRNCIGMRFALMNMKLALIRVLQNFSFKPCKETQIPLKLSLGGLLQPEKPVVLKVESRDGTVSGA
In short: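 P450-Glo CYP3A4 luminescent assay: compounds preincubated 10 min at room temperature with enzyme and proluciferin substrate, NADPH regeneration added, 1 h room-temperature reaction, stopped with luciferin detection reagent; luminescence read after 20 min. Ketoconazole positive control.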

[12] = molecular target: Cytochrome P450 2C9 (Homo sapiens) (UniProt P11712); assay: Cytochrome P450 Family 2 Subfamily C Member 9 (CYP2C9) small molecule antagonists: luciferase reporter qHTS assay (AID 1671198); note: nearly all actives have a fitted effect of over 50% in size; note: potency is the fitted concentration of half-maximal effect
Sequence of Cytochrome P450 2C9 (Homo sapiens) (P11712 whole entry, looked up): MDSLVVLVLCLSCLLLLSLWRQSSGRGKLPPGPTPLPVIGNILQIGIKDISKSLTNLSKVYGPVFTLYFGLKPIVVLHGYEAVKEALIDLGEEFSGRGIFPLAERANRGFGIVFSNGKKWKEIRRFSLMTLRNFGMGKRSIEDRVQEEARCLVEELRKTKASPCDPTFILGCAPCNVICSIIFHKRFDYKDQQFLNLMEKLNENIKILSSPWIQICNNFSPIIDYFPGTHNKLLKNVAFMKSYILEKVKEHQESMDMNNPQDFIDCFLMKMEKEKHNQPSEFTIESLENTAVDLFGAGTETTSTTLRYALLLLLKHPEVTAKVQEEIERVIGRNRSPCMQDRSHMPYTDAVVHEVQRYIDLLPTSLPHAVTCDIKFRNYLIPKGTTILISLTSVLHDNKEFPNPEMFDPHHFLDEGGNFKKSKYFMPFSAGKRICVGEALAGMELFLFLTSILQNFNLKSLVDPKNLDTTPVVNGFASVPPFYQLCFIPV
In short: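 CYP2C9 activity was measured with a P450-Glo proluciferin substrate. Enzyme–substrate mix was held with compound for 10 min at room temperature, then NADPH regeneration solution was added for 1 h at 37C. Luciferin product was read as luminescence.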

Measured: Potency

C1CCC(SSC2CCCCC2)CC1
active: [9] 25.2 µM
not listed: [12]
inactive: all other assays above

O=C(O)c1cc(N=Nc2ccc([N+](=O)[O-])cc2)ccc1O
inactive: [2] | [4] | [10]
active: [1] 53.5 µM | [3] 47.7 µM | [5] 53.5 µM | [6] 0.301 µM | [7] 69.7 µM | [8] 39.2 µM | [12] 34.9 µM

CCCC1CCC(=O)CC1
not listed: [9]
inactive: all other assays above

CC(=O)c1ccc(C(C)=O)cc1
active: [8] 64.8 µM | [9] 28.9 µM
not listed: [7]
inactive: all other assays above

CCN(CCN)c1cccc(C)c1
inactive: [1] | [2] | [3] | [4] | [5]
active: [6] 61.7 µM and 61.1 µM | [7] 2.54 µM and 10 µM | [8] 7.17 µM and 35.6 µM | [9] 11.4 µM and 20 µM | [10] 24.5 µM | [11] 12.7 µM and 35.6 µM

O=C1OC2(c3ccc(O)cc3Oc3cc(O)ccc32)c2ccc(N=C=S)cc21
active: [8] 72.3 µM | [12] 72.3 µM
not listed: [9]
inactive: all other assays above

O=C(O)Cc1ccccc1Nc1c(Cl)cccc1Cl
not listed: [12]
inactive: all other assays above

CCCC[P+](C)(CCCC)CCCC
active: [6] 61.9 µM | [7] 0.203 µM
not listed: [10] | [12]
inactive: all other assays above

O=C(O)c1cccc(C(F)(F)F)c1
active: [12] 79.6 µM
inactive: all other assays above

CCCCOC(=O)CC
not listed: [8]
inactive: all other assays above

Cc1c(C)c2c(c(C)c1O)CC[C@@](C)(CCC[C@H](C)CCC[C@H](C)CCCC(C)C)O2
not listed: [8] | [12]
inactive: all other assays above

O=C(O)Cc1ccc2c(c1)C(=O)c1ccccc1CO2
not listed: [9] | [12]
inactive: all other assays above

O=C(O)[C@H](O)[C@@H](O)[C@H](O[C@@H]1O[C@H](CO)[C@H](O)[C@H](O)[C@H]1O)[C@H](O)CO
inactive: all assays above

CCCCCc1ccc(Cl)cc1
not listed: [10] | [12]
inactive: all other assays above

COCCOc1cc2cc(C(=O)NC3CCN(C(C)C)CC3)n(CC(=O)Nc3ccc(Cl)cn3)c2cn1
active: [1] 53.9 µM
not listed: [8] | [9] | [12]
inactive: all other assays above

CC[C@H](C)COC(=O)/C=C/c1ccc(N=Cc2ccc(OC)cc2)cc1
active: [3] 61 µM | [6] 30.6 µM | [7] 70.9 µM | [8] 0.893 µM | [12] 5.63 µM | [10] 43.6 µM | [11] 5.63 µM
inactive: [1] | [2] | [4] | [5]

OC[C@@H](O)[C@@H](O)CO
not listed: [7]
inactive: all other assays above

CC1(C)CCC[C@]2(C)[C@H]3CC(=O)O[C@]3(C)CC[C@@H]12
active: [6] 30.6 µM | [8] 39.9 µM | [12] 39.9 µM | [9] 44.8 µM | [10] 38.9 µM | [11] 31.7 µM
inactive: [1] | [2] | [3] | [4] | [5]

CC(=O)OCC=C(C)C
not listed: [7]
inactive: all other assays above

OCC(F)(F)F
active: [8] 74.8 µM
not listed: [12]
inactive: all other assays above
